Screening results: PubChem, National Center for Advancing Translational Sciences (NCATS)
The list is not random: actives were taken first. Their share in the collection is about 3.7%.
RE007 growth inh: qHTS Assay for Inhibitors of the HIV-1 protein Vpr. AID 651644, 2012. S. pombe RE007 Vpr strain, BacTiter-Glo ATP luminescence, 24 h. Potency, µM (doses to about 92.2 µM), inactives show at the top dose activity change, negative = less growth, most hits filed as inhibitors. 0.21% of 360,000 active; active means well fitted falling curve with a large enough effect; inconclusive means small, poorly fitted or top-dose-only effect; inactive means no such curve, though single readings can be large or run the other way; further: nearly all actives have a fitted effect of over 50% in size
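Fission yeast RE007 carrying one integrated HIV-1 vpr copy, seeded at OD 0.01 in PMG+AL medium with 23 nL pinned compound. Grown 24 h at 30 degrees; viability read by BacTiter-Glo luminescence after 5 min.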
Tb PYK inh: qHTS of Trypanosoma Brucei Inhibitors | TbPYK enzyme, Kinase-Glo Plus ATP luminescence, 45 min | Potency, µM (doses to about 76.8 µM), inactives show at the highest dose activity, negative = inhibition, usual class: inhibitors | 0.12% of 410,000 active; further: nearly all actives have a fitted effect of over 50% in size
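ADP (130 uM final) triggers the TbPYK reaction after compound addition; incubation is 45 min at room temperature. Kinase-Glo Plus is then added and luminescence imaged. Normalized data are fitted to concentration-effect curves.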
FMDV inh: High Throughput Screening for Foot and Mouth Disease Virus Antivirals | FMDV antiviral cell-based qHTS | Potency, µM (series often up to 57.9 µM), without a hit: top-dose activity change, negative = inhibition, usual class: inhibitors | AID 1159524, 2015 | 1.2% of 410,000 active; calls by dose curve; tested in HEK293T cells; further: read-out not given here; nearly all actives have a fitted effect of over 45% in size
Sm TGR inh: qHTS Assay for the Inhibitors of Schistosoma Mansoni Peroxiredoxins. Schistosoma mansoni thioredoxin glutathione reductase (TGR), Q962Y6. purified TGR, DTNB reduction, TNB absorbance 405 nm. Potency, µM (titrated, usually from 114 µM), inactives show at the highest dose activity change, negative = inhibition, usual class: inhibitors. 3% of 360,000 active; further: nearly all actives have a fitted effect of over 60% in size
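Kinetic colorimetric format: TGR-catalysed, NADPH-driven DTNB reduction monitored via TNB absorbance. Enzyme dispensed at 20 nM; compound exposure 15 min at room temperature before reaction start.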
An asterisk follows results filed as active; ? = inconclusive; / = not tested or not shown; ! = a repeat was not active; [ ] = dose if it differs, or a comment. Unless noted, the call rests on the fitted dose curve; in most records, active means well fitted curve in the direction sought with a large enough effect; inconclusive means small, poorly fitted or top-dose-only effect, or another doubt; inactive means no such curve, though single readings can be large; an effect the other way counts as inactive or inconclusive. On the % scale 0 is the no-effect control and ±100 the full control effect; potency means the concentration at half of the fitted maximal effect.

SMILES	RE007 growth inh	Tb PYK inh	FMDV inh	Sm TGR inh
CCNc1oc(-c2ccccc2F)nc1S(=O)(=O)c1ccccc1	-7%	-10%	-6%	40µM*
Cc1cc(=O)oc(C)c1C(=O)NCCCN1CCN(c2ccccc2F)CC1	-21%	6%	-24%	35µM*
O=C(O)CCNc1cc(N2CCN(C(=O)c3ccco3)CC2)c2noc3c2c1C(=O)c1ccccc1-3	-16%	?	-17%	16µM*
Cc1cc(NC2CCCC2)n2ncc(-c3ccccc3)c2n1	-13%	-3%	40µM*	-1%
CCCC(=O)NC(Oc1ccc(C(C)=O)cc1)C(Cl)(Cl)Cl (configuration not stated)	-15%	0%	11%	28µM*
CC(C)Cn1c(N)c(C(=O)COC(=O)/C=C/c2cccs2)c(=O)n(C)c1=O	5%	-5%	18µM*	-10%
O=C(CCS(=O)(=O)c1nc(-c2cccs2)cc(C(F)(F)F)n1)Nc1cc(Br)ccc1O	/	0%	14µM*	18µM*
COc1ccccc1N1C(=O)c2cccnc2C1=O	-12%	-2%	-1%	56µM*
CC(C)Cn1c(N)c(C(=O)COC(=O)Cc2cccs2)c(=O)n(C)c1=O	5%	-5%	?	-20%
Cc1cc(C)cc(NC(=O)CN2C(=O)CSc3ccc(S(=O)(=O)N4CCCC4)cc32)c1	/	4%	-9%	6%
CCOC(=O)c1cnc(-n2nc(C)cc2C)nc1NC1CCCCC1	-19%	2%	10µM*	2%
Cc1cc2c(C)cc(=O)[nH]c2cc1NC(=O)CCl	14%	-12%	?	10µM*
Cc1cc(C)c2oc(-c3ccc(Cl)c(NC(=O)c4cccs4)c3)nc2c1	/	-9%	24%	-10%
CCc1nnc(NC(=O)c2nc(SCc3ccccc3F)ncc2Cl)s1	/	0%	-9%	-2%
CCOc1ccc2c(c1)c(=O)c(C(=O)c1ccc3c(c1)OCO3)cn2Cc1cccc(F)c1	/	5%	-17%	-2%
N#Cc1nc(-c2ccco2)oc1NCc1cccnc1	15%	-10%	/	89µM*
CCN1CCCC1CNCc1cc2c(OC)c(OC)c(OC)cc2nc1N(C)C (configuration not stated)	/	/	-15%	/
CCC(=O)OCOc1ccc(/C=C2/CCC(CN(C)C)C2=O)cc1 (configuration not stated)	8.9µM*	-9%	32µM*	/
CCOc1cccc(/C=N/NC(=S)Nc2ccccc2[N+](=O)[O-])c1O	1%	-2%	1.8µM*	-19%
CC(=O)c1c(C)[nH]c(C(=O)OCC(=O)N2CCN(S(=O)(=O)c3ccc(C)cc3C)CC2)c1C	4%	6%	20µM*	?
COc1ccc(NC(=O)CN2C(=O)CC(c3ccco3)Sc3ccccc32)cc1OC (configuration not stated)	/	-4%	-27%	-5%
CC(C)c1cc(=O)oc2c3c4c(cc12)CCCN4CCC3	-17%	-3%	/	45µM*
CCOC(=O)c1c(C)nn(-c2ccc(NC(=O)/C=C/C(=O)O)cc2)c1C	2%	-7%	-24%	50µM*
Cc1ccc(S(=O)(=O)N(CCc2ccccc2)CC(=O)Nc2ccc(Br)cc2)cc1	/	0%	32%	8%
COCCn1c(SCC(=O)Nc2ccc(Cl)c(S(=O)(=O)N(C)C)c2)nc2ccccc21	-9%	4%	28µM*	-8%
SMILES	RE007 growth inh	Tb PYK inh	FMDV inh	Sm TGR inh
Cc1ccccc1CN1CCNC(=O)C1CC(=O)O (configuration not stated)	-9%	3%	-19%	25µM*
O=C(Nc1ccc(F)cc1)N1CCN(c2ccccc2F)CC1	/	1%	10%	25%
COC/C=C/C1=CC2=CC(=O)C(C)(OC(=O)c3cnc4ccccc4n3)C(=O)C2=CN1Cc1ccccc1 (configuration not stated)	-8%	3%	14µM*	?
CCOc1ccc(CN(C)c2nc(-c3cccnc3)nc3ccccc23)cc1OC	7%	3%	25µM*	1%
O=C(Nc1ccccc1Cl)c1cc2c(-c3ccccc3)nn(-c3ccccc3)c2s1	/	-3%	-10%	4%
Cc1c(C(=O)NCCCN2CCCC2=O)cnn1-c1ncc2c(n1)-c1ccccc1CC2	/	/	29%	/
Oc1ccc(N=Nc2c(O)ccc3ccccc23)cc1	?	-5%	/	-22%
O=C1c2ccc(-c3ccc(F)cc3OCc3ccccc3)cc2S(=O)(=O)c2cccc(C(=O)N3CCN(c4ncc(Br)cn4)CC3)c21	3%	-7%	-11%	/
CC(C)(C)OC(=O)CNC(=O)c1[nH]cnc1C(=O)NCCCCCN	11%	3%	-16%	-10%
COc1ccc(Cn2c(C(=O)O)c(CNCCc3ccco3)c3ccc(C)cc32)cc1	/	3%	-5%	-5%
COc1ccccc1N1CCN(C(=O)/C=C/c2ccco2)CC1	2%	-20%	20%	50µM*
CN(C)/C=C/C(=O)c1ccc(N2CCN(c3ncc(C(F)(F)F)cc3Cl)CC2)cc1	?	-9%	25µM*	-28%
CCOC(=O)C1=C(C)n2c(s/c(=C3\C(=O)Nc4ccccc43)c2=O)=NC1c1ccc(OC)cc1 (configuration not stated)	-8%	-28%	?	25µM*
CCOC(=O)c1c(-c2ccccc2)nc2ccccn12	18µM*	0%	-29%	-28%
COc1ccc(N2C(=O)[C@@H]3C[C@H]2CN3Cc2cccn2-c2nccs2)cc1Cl	/	/	4%	/
Cc1cc2nc(-c3ccc(SCC(=O)N4CCN(C(=O)c5ccco5)CC4)nc3)[nH]c2cc1C	-3%	-17%	5%	10µM*
CCOc1ccc(N=C/C=C/c2ccccc2)c(O)c1	-30%	-12%	39%	40µM*
CCCCCCCCCc1ccc(OCCOCCO)cc1	/	/	11µM*	/
N#CCCCN1C(=O)C(=C(C#N)C#N)c2ccccc21	-3%	-3%	?	2.5µM*
Cc1ccccc1CN1CCC(CNc2ncnc3onc(-c4ccc(Cl)cc4)c23)CC1	/	-1%	?	2%
Cc1ccc(CCNC(=O)c2ccc(CNS(=O)(=O)c3ccccc3)cc2)cc1	/	7%	0%	-1%
CCn1c(SCc2c(Cl)cccc2Cl)nnc1-c1nn(-c2ccccc2)ccc1=O	3%	-13%	13%	100µM*
O=C(COc1ccccc1Cl)Nc1ccc(N2CCN(C(=O)c3ccccc3)CC2)cc1	2%	-6%	22µM*	4%
O=C1c2ccccc2-c2nnc(-c3ccccc3)cc21	?	?	-18%	8%
CC(=O)OCCNc1cc(N2CCN(C)CC2)c2noc3c2c1C(=O)c1ccccc1-3	-10%	?	?	-23%
Cc1ccc(-c2nc3ccccc3[nH]2)cc1NC(=O)/C=C/c1ccco1	-11%	-15%	28%	20µM*
COc1ccc(N2C(=O)CC(N3CCN(c4ccccc4F)CC3)C2=O)cc1 (configuration not stated)	-24%	3%	/	?
CCOC(=O)C1=C(C)NC(=O)/C1=C\N(C)C	12%	-4%	-8%	20µM*
C=CCn1c(-c2ccc(S(=O)(=O)N3CCOCC3)cc2)csc1=Nc1ccccc1	-3%	-2%	?	-21%
